Sampled rows, rich in hits. Any-hit rate of the full collection: about 7.3%.
HCMV antiviral = inhibitors of human cytomegalovirus; HFF cells, HCMV-luciferase reporter, 72 h; hits give low values; activity change, negative = inhibition, % at 57.5 µM; hit rate 4.5% among 410,000; in the data active = activity change below about -60%; inconclusive = no clear call, values can overlap the other calls; inactive = above about -39%
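Two-dose cell screen: HFF monolayers treated with compounds and infected with luciferase-expressing HCMV at 1 PFU/cell, 72 h at 37C, then lysed for luciferase measurement.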
Vaccinia mCherry = vaccinia inhibition (mCherry reporter) | Vaccinia virus mCherry reporter infection, fluorescence | Potency, µM (titrated, usually from 36.5 µM), for the others: top-dose activity change, negative = inhibition, hits mostly inhibitors | hit rate 0.63% among 310,000 | AID 720579; calls by dose curve; tested in A549 cells; also: potency is read from the fitted curve at half-maximal effect; nearly all actives have a fitted effect of over 35% in size
Vaccinia Venus = inhibitors of vaccinia virus (Venus reporter); hit rate 0.46% among 330,000; Vaccinia virus Venus reporter expression, fluorescence; Potency, µM (highest dose often 36.5 µM), for the others: at the highest dose activity change, negative = inhibition, most hits filed as inhibitors; calls by dose curve; tested in A549 cells; also: potency is read from the fitted curve at half-maximal effect; nearly all actives have a fitted effect of over 30% in size
FMDV inh = blocks foot and mouth disease virus. hit rate 1.2% among 410,000. Potency, µM (series often up to 57.9 µM), inactives show at the top dose activity change, negative = inhibition, hits mostly inhibitors. AID 1159524. FMDV antiviral cell-based qHTS; calls by dose curve; tested in HEK293T cells; also: read-out not given here; potency is read from the fitted curve at half-maximal effect; nearly all actives have a fitted effect of over 45% in size
HCV inh = blocks hepatitis C virus; Potency, µM (series often up to 41.8 µM), inactives show top-dose activity change, negative = inhibition, hits mostly inhibitors; AID 651820; Huh7.5.1 HCVcc-Cre infection, luciferase reporter, 44 h; hit rate 3.4% among 340,000; active = well fitted inhibition curve with a large enough effect; inconclusive = small, poorly fitted or top-dose-only effect, or another doubt; inactive = no such curve, though single readings can be large or run the other way; also: potency is read from the fitted curve at half-maximal effect
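Infectious HCVcc-Cre (~0.5 moi) was added to cells just after compound, with cells seeded 4 h earlier at 1,000 per well. Luciferase activity after 44 h culture reported infection; substrate was incubated 15 min at room temperature before reading.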
Numbers without * were called inactive; i = inactive; ? = inconclusive; nt = no result given; + = active, no number; [ ] = dose if it differs, or a comment. % is scaled to controls: 0 for no effect and ±100 for the full control effect.

SMILES | HCMV antiviral | Vaccinia mCherry | Vaccinia Venus | FMDV inh | HCV inh
Oc1cccc(-c2nnc(-c3cccc(O)c3)nn2)c1 | -13 | -19% | -4% | 8.9µM* | ?
COc1ccc(OC)c(CN(CC(F)(F)F)S(=O)(=O)c2ccccc2Br)c1 | -30 | nt | nt | nt | nt
CCC(=O)NC(c1cccs1)c1cc([N+](=O)[O-])c2cccnc2c1OC (stereo unspecified) | -87* | nt | nt | -7% | nt
Cc1cc(C)c(OCC(=O)N(Cc2ccc(N(C)C)cc2)CC2CCCO2)c(C)c1 (stereo unspecified) | -19 | -15% | -21% | 5% | nt
CCCCn1c(SCC(=O)Nc2ccc3c(c2)OCCO3)nnc1C(CC)N(C)C (stereo unspecified) | -3 | nt | nt | 0% | -10%
CN1C(=O)C2(OCC(C)([N+](=O)[O-])CO2)c2ccccc21 (stereo unspecified) | 11 | -8% | -17% | -16% | 12%
COc1ccc(C(=O)C2CCN(C(=S)NCCc3ccc(OC)c(OC)c3)CC2)cc1 | ? | i | -27% | -24% | ?
C/C(CC(=O)N1CCCC1)=N\NC(=O)c1cc2ccccc2cc1O | ? | nt | nt | 0% | -12%
COc1ccc(NC(=O)c2cc3c(=O)n(Cc4ccco4)ccc3nc2C)cc1 | -22 | -5% | -10% | -7% | nt
CCOc1ccc(C2=CS/C(=C(\C#N)c3nnc4n3CCCCC4)N2CC)cc1 | -63* | ? | -22% | ? | ?
C=CCn1c(C)cc(-c2csc(NCC)n2)c1C | -63* | -1% | 19% | 8% | 10µM*
Cc1csc(CN(C)C(=O)CC2C(=O)NCCN2Cc2ccc(Cl)c(F)c2)n1 (stereo unspecified) | + | nt | nt | -2% | 18%
Cc1cc(S(=O)(=O)NCCc2csc(-c3cccc(F)c3)n2)ccc1F | -3 | ? | 11µM* | 22% | nt
O=C(NNc1nc2ccccc2s1)c1ccccc1F | -67* | -28% | -12% | 38% | 10%
CCOc1ccc(C(Nc2cccnc2)c2cc(Cl)c3cccnc3c2O)cc1 (stereo unspecified) | -94* | ? | ? | -14% | ?
Cc1cc2c(=O)n(Cc3ccco3)c(SCC(=O)N3CCCc4ccccc43)nc2s1 | -88* | ? | ? | nt | ?
COc1cc(-c2n[nH]c3ccnc(-c4cccc(C(F)(F)F)c4)c23)cc(OC)c1OC | -14 | nt | nt | nt | nt
Cc1cc(C(=O)COc2cccc(-n3cnnn3)c2)c(C)n1-c1ccccc1 | -7 | nt | nt | ? | 1µM*
COC(=O)c1ccc2c(c1)C(NC(C)=O)CCc1cc(OC)c(OC)c(OC)c1-2 (stereo unspecified) | -81* | i | ? | -14% | -3%
CCCc1c(Cc2cccc(F)c2)ncn1Cc1cccc(-c2ccccc2)c1 | ? | ? | -23% | -71% | nt
O=c1cc(-c2ccccc2)nc(Sc2ccc([N+](=O)[O-])cc2[N+](=O)[O-])[nH]1 | -34 | -17% | -4% | 16µM* | 0%
COc1cc(-c2ccc(C(F)(F)F)cn2)cc2c1OCCN(S(=O)(=O)C[C@]13CC[C@H](CC1=O)C3(C)C)C2 | nt | -6% | 0% | 6% | nt
COc1ccccc1NC(=O)C1=C(C)Nc2nc(SCc3ccccc3)nn2C1c1cccnc1 (stereo unspecified) | -1 | 0% | -4% | -19% | nt
CCC(Sc1nnc2c3ccccc3n(CC)c2n1)C(=O)Nc1ccc(NC(C)=O)cc1 (stereo unspecified) | -37 | i[7.34 µM] | -6%[7.34 µM] | -15% | nt
C=C(C)Cc1c(C)c(C#N)c2[nH]c3ccccc3n2c1=O | -66* | -19% | -26% | ? | ?
SMILES | HCMV antiviral | Vaccinia mCherry | Vaccinia Venus | FMDV inh | HCV inh
Cc1ccc(C)c(OCC(O)CN2C(C)CCCC2C)c1 (stereo unspecified) | 5 | -25% | -16% | -9% | 13µM*
COc1ccc(C(=O)N/N=C/c2ccc(OC)c(CSc3ccccn3)c2)cc1 | -65* | nt | nt | -8% | ?
Cc1cccnc1CN1CCN(C(=O)c2cc(COc3ccc4ncccc4c3)on2)CC1 | -83* | ? | -26% | 13µM* | 4µM*
O=C(N/N=C/c1cn(-c2ccccc2)nc1-c1ccccc1)c1ccco1 | -21 | nt | nt | -18% | ?
Cc1oc(-c2ccccc2NC(=O)C2CCC2)nc1CNC(=O)c1c(F)ccc(F)c1F | nt | -11% | 9% | -8% | nt
CCOc1ncccc1C(=O)N1CCN(C(c2ccccc2)c2ccccc2)CC1 | -29 | -4% | -8% | ? | 11µM*
CN(c1cccc(NC(=O)c2ccc(C(C)(C)C)cc2)c1)S(C)(=O)=O | -82* | i | -20% | ? | ?
O=C(Nc1nc(-c2ccc(Br)cc2)ns1)c1ccccc1F | 7 | -16% | -27% | 27% | nt

Screening results (PubChem BioAssay)
